Assay [1] deals with Acetylcholinesterase (Homo sapiens) (UniProt P22303). Put plainly: Acetylcholinesterase (AChE) small molecule antagonists: enzyme-based qHTS assay (AID 1347397). Note: nearly all actives have a fitted effect of over 55% in size. Note: potency is the fitted concentration of half-maximal effect. The note with it: Potency: AChE enzyme activity inhibition; outcome: AChE enzyme activity inhibition. The essentials:
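In this quantitative HTS, compounds from the Tox21 10K collection were preincubated 30 min at ambient temperature with recombinant human AChE dispensed at 50 mU/mL. Hydrolysis of acetylthiocholine was then followed for 10 min by DTNB colour development.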
In general terms: qHTS replaces the single test concentration by a dilution series.

Assay [2] has the same target. Put plainly: Acetylcholinesterase (AChE) small molecule antagonists: fluorescence cell-based qHTS assay (AID 1347398). Note: nearly all actives have a fitted effect of over 50% in size. Note: potency is the fitted concentration of half-maximal effect. As to conditions: Potency: AChE activity; outcome: AChE activity. The essentials:
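Cells (SH-SY5Y) attached overnight, were dosed with compound or DMSO vehicle for 30 min at 37 C, and then incubated 40 min at room temperature with acetylthiocholine and Thiolite Green; green fluorescence indexed AChE activity.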

Assay [3] has the same target. Put plainly: Acetylcholinesterase (AChE) small molecule antagonists: enzyme-based qHTS assay with human liver microsomes (AID 1347399). Note: nearly all actives have a fitted effect of over 60% in size. The note with it: Potency: qHTS inhibition; outcome: qHTS inhibition. The essentials:
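Recombinant human AChE (50 mU/mL in the enzyme mix) and human liver microsomes (0.25 mg/mL final) were preincubated with compound and NADPH (0.25 mg/mL final) for 30 min at 37 C. Acetylthiocholine/DTNB was then added; thiocholine was read colorimetrically after 10 min at room temperature.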

Values joined by “and” are separate entries in the source; they are usually repeats but may differ in a detail not shown here. Equal values may be shown once. Unmarked numbers belong to inactive results. Results filed as inconclusive are left out. Active and inactive are the calls of the source. Calls come from the whole dose curve.

Acetylcholinesterase (Homo sapiens), sequence (P22303 whole entry, looked up): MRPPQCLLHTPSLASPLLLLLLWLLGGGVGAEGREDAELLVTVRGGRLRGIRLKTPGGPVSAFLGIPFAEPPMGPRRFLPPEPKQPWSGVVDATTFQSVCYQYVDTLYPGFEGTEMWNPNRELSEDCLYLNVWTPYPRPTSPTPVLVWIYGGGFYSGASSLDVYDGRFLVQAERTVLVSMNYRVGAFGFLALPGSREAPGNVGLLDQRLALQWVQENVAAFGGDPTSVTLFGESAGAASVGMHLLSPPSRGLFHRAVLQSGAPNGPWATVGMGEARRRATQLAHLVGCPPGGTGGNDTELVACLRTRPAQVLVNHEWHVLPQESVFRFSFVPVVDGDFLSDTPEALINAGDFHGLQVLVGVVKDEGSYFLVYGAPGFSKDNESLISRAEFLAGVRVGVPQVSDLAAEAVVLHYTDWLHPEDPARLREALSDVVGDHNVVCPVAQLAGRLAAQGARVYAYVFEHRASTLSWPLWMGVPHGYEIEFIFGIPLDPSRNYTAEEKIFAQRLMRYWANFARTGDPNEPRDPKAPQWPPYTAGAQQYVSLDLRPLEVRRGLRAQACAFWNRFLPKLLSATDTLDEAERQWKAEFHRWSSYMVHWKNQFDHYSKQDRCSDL

As to `Cc1[nH]c(=O)c(C#N)cc1-c1ccncc1`, the Potency result in assay [1], in assay [2] and in assay [3] was “inactive” in each case.
Take `ON=C1CCCC1`: the Potency result in assay [1], in assay [2] and in assay [3] was “inactive” throughout.
As for `O=P(O)(O)Oc1ccccc1`, the Potency entry in assay [1], in assay [2] and in assay [3] was “inactive” throughout.
Turning to `CN[C@H]1CC[C@@H](c2ccc(Cl)c(Cl)c2)c2ccc(S(N)(=O)=O)cc21`, the Potency entry in assay [1] and in assay [3] was “inactive” in each case. Also, the Potency in assay [2] is 35.6 µM (active).
On to `COc1cc(C(=O)NC2CCCNC2)cc(OC)c1OC` (configuration not stated), for which the Potency entry in assay [1], in assay [2] and in assay [3] was “inactive” throughout.
For the molecule `CCCCCCCCO[C@@H]1O[C@H](CO)[C@@H](O)[C@H](O)[C@H]1O`, the Potency entry in assay [1], in assay [2] and in assay [3] was “inactive” each time.
With `NCCCCCCNCCCCCCN`, the Potency entry in assay [1] and in assay [3] was “inactive” each time. In assay [2], the Potency is 39.3 µM (active).
As for `COc1cccc(OC)c1C(=O)O`, the Potency entry in assay [1], in assay [2] and in assay [3] was “inactive” throughout.
Turning to `CCCCCCCCCCCCCC[P+](CCCC)(CCCC)CCCC`, the Potency in assay [1] is 31.6 µM (active) and 39.9 µM (active); in assay [2] it was 35.4 µM (active) and 63.3 µM (active). Moreover, in assay [3], the Potency result is “inactive”.
As to `COC(=O)c1cc(Cl)ccc1[N+](=O)[O-]`, the Potency entry in assay [1], in assay [2] and in assay [3] was “inactive” in each case.
As for `CCCCCCCCCCCCCCCCCCNC(=O)OC1CCN(C(=O)OC[C@H](COC(=O)N(Cc2cccc[n+]2CC)C(=O)c2ccccc2OC)OC)CC1`, the Potency in assay [1] was 30.9 µM (active). Further, the Potency entry in assay [2] and in assay [3] was “inactive” in each case.
Turning to `C=C(C)CCCC(C)CCO` (configuration not stated), the Potency entry in assay [1], in assay [2] and in assay [3] was “inactive” each time.
As for `Cc1ccc(C=O)s1`, the Potency result in assay [1], in assay [2] and in assay [3] was “inactive” in each case.
Regarding `O=C1CC[C@H](C(=O)N2CCCCC2)N1`, the Potency result in assay [1], in assay [2] and in assay [3] was “inactive” in each case.
`O=C(OCCN1CCOCC1)c1cccnc1Nc1cccc(C(F)(F)F)c1`: the Potency result in assay [1], in assay [2] and in assay [3] was “inactive” throughout.
With `O=C1CC2(CCCC2)CC(=O)N1`, the Potency entry in assay [1], in assay [2] and in assay [3] was “inactive” in each case.
For `C=COCCOCCOCCOC=C`, the Potency entry in assay [1], in assay [2] and in assay [3] was “inactive” throughout.
In the case of `C#CC(O)C(CC)CCCC` (configuration not stated), the Potency entry in assay [1], in assay [2] and in assay [3] was “inactive” in each case.
For `CCCCOc1ccc(CC(=O)NO)cc1`, the Potency result in assay [1], in assay [2] and in assay [3] was “inactive” each time.
With `Nc1cccc(S(=O)(=O)O)c1`, the Potency result in assay [1], in assay [2] and in assay [3] was “inactive” throughout.
On to `CCC(CN)=C(c1ccccc1)c1ccccc1`, for which the Potency entry in assay [1], in assay [2] and in assay [3] was “inactive” each time.
For the molecule `O=c1[nH]cnc2ccccc12`, the Potency result in assay [1], in assay [2] and in assay [3] was “inactive” in each case.
`CCCOC(OCCC)OCCC`: the Potency result in assay [1], in assay [2] and in assay [3] was “inactive” in each case.
Consider `CCCCCCC[N+](CC)(CC)CCCCc1ccc(Cl)cc1`, for which the Potency result in assay [1] and in assay [3] was “inactive” in each case.
In the case of `Cc1cc(=O)oc2cc(N(C)C)ccc12`, the Potency result in assay [1] and in assay [3] was “inactive” in each case.
On to `O=C(CCCN1CCN(c2ccccn2)CC1)c1ccc(F)cc1`, for which the Potency entry in assay [1] and in assay [3] was “inactive” in each case.
For `O=C(c1ccc(F)cc1)C1CCN(CCn2c(=O)[nH]c3ccccc3c2=O)CC1`, the Potency entry in assay [1] and in assay [3] was “inactive” throughout.
For `Clc1ccc2c(c1)CCc1cccnc1C2=C1CCNCC1`, the Potency result in assay [1] and in assay [3] was “inactive” throughout.
With `Cn1c(N)c(N=O)c(=O)n(C)c1=O`, the Potency result in assay [1], in assay [2] and in assay [3] was “inactive” each time.
With `CN1C(=O)N(c2ccccc2Br)Cc2cnc(Nc3ccc4c(c3)OCC(CO)O4)nc21` (configuration not stated), the Potency result in assay [1] and in assay [3] was “inactive” each time.
Consider `Oc1ccc(C(O)CNCCCCCCNCC(O)c2ccc(O)c(O)c2)cc1O` (configuration not stated), for which the Potency result in assay [1] and in assay [3] was “inactive” throughout.
Turning to `c1ccc2c(c1)CCCC2C1=NCCN1` (configuration not stated), the Potency entry in assay [1] and in assay [3] was “inactive” throughout.
In the case of `O=C1[C@H]2CCCC[C@H]2C(=O)N1CCCCN1CCN(c2nsc3ccccc23)CC1`, the Potency result in assay [1] and in assay [3] was “inactive” in each case.
On to `NS(=O)(=O)c1cc2c(cc1Cl)NC(CC1CCCC1)NS2(=O)=O` (configuration not stated), for which the Potency entry in assay [1] and in assay [3] was “inactive” throughout.
In the case of `CCN1CCCC1CNC(=O)c1cc(S(N)(=O)=O)ccc1OC` (configuration not stated), the Potency result in assay [1], in assay [2] and in assay [3] was “inactive” each time.
With `CCCCCCOc1ccc(N)cc1`, the Potency result in assay [1], in assay [2] and in assay [3] was “inactive” in each case.
For `CCN(CCCCOC(=O)c1ccc(OC)c(OC)c1)C(C)Cc1ccc(OC)cc1` (configuration not stated), the Potency result in assay [1] and in assay [3] was “inactive” each time.
Take `CC(=O)OCC(CCn1cnc2cnc(N)nc21)COC(C)=O`: the Potency result in assay [1], in assay [2] and in assay [3] was “inactive” each time.
As to `Cc1nc(Nc2ncc(C(=O)Nc3c(C)cccc3Cl)s2)cc(N2CCN(CCO)CC2)n1`, the Potency result in assay [1] and in assay [3] was “inactive” throughout.
Consider `CCCC[P+](C)(CCCC)CCCC`, for which the Potency result in assay [1] and in assay [3] was “inactive” throughout.
`NS(=O)(=O)c1cc2c(cc1C(F)(F)F)NCNS2(=O)=O`: the Potency result in assay [1] and in assay [3] was “inactive” in each case.
With `Cc1cc(-c2ccc(N=Nc3cc(S(=O)(=O)O)c4ccccc4c3N)c(C)c2)ccc1N=Nc1cc(S(=O)(=O)O)c2ccccc2c1N`, the Potency entry in assay [1] and in assay [3] was “inactive” each time.
As to `CCNC(=O)NCCCOc1cccc(CN2CCCCC2)c1`, the Potency entry in assay [1], in assay [2] and in assay [3] was “inactive” each time.
`CCCCN(CCCC)CCCOC(=O)c1ccc(N)cc1`: the Potency result in assay [1] and in assay [3] was “inactive” in each case.
For `O=C1NC2CCCCN2C12CCN(CCCN1c3ccccc3CCc3ccc(Cl)cc31)CC2` (configuration not stated), the Potency entry in assay [1] and in assay [3] was “inactive” throughout.
With `CCC1=C[C@@H]2CN(C1)Cc1c([nH]c3ccccc13)[C@@](C(=O)OC)(c1cc3c(cc1OC)N(C)[C@H]1[C@@](O)(C(=O)OC)[C@H](OC(C)=O)[C@]4(CC)C=CCN5CC[C@]31[C@@H]54)C2`, the Potency entry in assay [1] and in assay [3] was “inactive” throughout.
As to `NC1(c2ccc(-c3nc4ccn5c(=O)[nH]nc5c4cc3-c3ccccc3)cc2)CCC1`, the Potency entry in assay [1] and in assay [3] was “inactive” throughout.

Values taken from PubChem BioAssay (Tox21).
